The results in this text go back to article PMC7862700, “An all-to-all approach to the identification of sequence-specific readers for epigenetic DNA modifications on cytosine”.

The first experiment concerns the target T1, ETV7 (Homo sapiens, UniProt Q9Y603 1-341).
T1 sequence: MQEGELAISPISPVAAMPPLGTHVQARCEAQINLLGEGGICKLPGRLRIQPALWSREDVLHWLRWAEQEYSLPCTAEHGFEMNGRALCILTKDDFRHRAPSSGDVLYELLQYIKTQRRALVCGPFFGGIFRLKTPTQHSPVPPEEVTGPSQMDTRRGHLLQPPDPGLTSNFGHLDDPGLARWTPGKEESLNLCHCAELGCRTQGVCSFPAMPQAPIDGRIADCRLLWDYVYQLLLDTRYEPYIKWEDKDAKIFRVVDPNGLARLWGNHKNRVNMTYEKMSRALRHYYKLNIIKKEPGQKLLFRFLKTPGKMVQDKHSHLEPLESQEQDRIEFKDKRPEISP
The experiment is described as follows: DAPPL (digital affinity profiling via proximity ligation, sequencing); 10 mM Tris-HCl pH 7.5, 50 mM NaCl, 1 mM DTT, 4% glycerol, room temperature, 30 min; GST-TFs on glutathione beads, 16-mer random dsDNA library, 0.1% formaldehyde crosslink after washing; high values mean tight binding. As to conditions: protein: recombinant; tags: N-terminal GST; dsDNA, one strand shown. In outline:
(§1)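 Binding signal is defined as a hexamer's read frequency for one factor over its frequency for the tag-only sample. To obtain reads, GST-fused human transcription factors were expressed in yeast, captured on glutathione beads, barcoded with DNA and pooled with that sample. Pools met 200 nmole of a 16-mer random double-stranded DNA library in Tris/NaCl/DTT/glycerol buffer for 30 min at room temperature before washing, 0.1% formaldehyde crosslinking, proximity ligation (BsaI/T4 ligase, 1 h, 37 °C), PCR and Illumina NextSeq500 sequencing.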
For the sequence CGGCAT, the binding signal was 1.07 fold enrichment (6-mer frequency, TF over GST control).
Same read-out and setting: next, ACTCCA: 1.18 fold enrichment (6-mer frequency, TF over GST control).
Regarding AATTCA, the binding signal is 1.28 fold enrichment (6-mer frequency, TF over GST control).
Still for that read-out and setting: next, CTACCC: 1.23 fold enrichment (6-mer frequency, TF over GST control).
The same measure, in the same setting: the value for TCTGTT was 1.46 fold enrichment (6-mer frequency, TF over GST control); that for GATGGT was 1.06 fold enrichment (6-mer frequency, TF over GST control).
The same measure, in the same setting: next, TGGTTC: 1.48 fold enrichment (6-mer frequency, TF over GST control); TACCGA: 1.01 fold enrichment (6-mer frequency, TF over GST control); CCCTTT: 1.34 fold enrichment (6-mer frequency, TF over GST control).
For TAGGCT, the binding signal was 1.35 fold enrichment (6-mer frequency, TF over GST control).
On the same count and under the same terms, next, TCTAAC: 1.29 fold enrichment (6-mer frequency, TF over GST control); CGGAAG: 2.8 fold enrichment (6-mer frequency, TF over GST control); TGACAT: 1.25 fold enrichment (6-mer frequency, TF over GST control).
The same measure, in the same setting: next, ACGATA: 1.22 fold enrichment (6-mer frequency, TF over GST control); CTATTA: 1.07 fold enrichment (6-mer frequency, TF over GST control); ACTGTT: 1.01 fold enrichment (6-mer frequency, TF over GST control).
Same read-out and setting: next, ATAGCT: 1.31 fold enrichment (6-mer frequency, TF over GST control); CAGGAA: 1.52 fold enrichment (6-mer frequency, TF over GST control); GATGAA: 1.24 fold enrichment (6-mer frequency, TF over GST control).
For the sequence TAACCA, the binding signal was 1.09 fold enrichment (6-mer frequency, TF over GST control).

For the next experiment, the target named is T2, ELF5 (Homo sapiens, UniProt Q9UKW6-2 1-255).
T2 sequence: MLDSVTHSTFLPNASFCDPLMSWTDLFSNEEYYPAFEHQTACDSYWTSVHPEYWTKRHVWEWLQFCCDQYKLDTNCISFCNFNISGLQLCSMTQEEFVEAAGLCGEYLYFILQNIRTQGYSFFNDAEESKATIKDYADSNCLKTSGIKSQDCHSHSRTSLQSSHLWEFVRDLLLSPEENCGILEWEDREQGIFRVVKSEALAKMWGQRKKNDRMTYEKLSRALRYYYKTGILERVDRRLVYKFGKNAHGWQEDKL
The description is as above. Particulars: protein: recombinant; tags: N-terminal GST; dsDNA, one strand shown. In outline:
as §1
Regarding ACCTGG, the binding signal is 1.19 fold enrichment (6-mer frequency, TF over GST control).
The same measure, in the same setting: next, ACACCC: 1.12 fold enrichment (6-mer frequency, TF over GST control); ATACGC: 1.11 fold enrichment (6-mer frequency, TF over GST control); AACATG: 1.15 fold enrichment (6-mer frequency, TF over GST control).
The same measure, in the same setting: next, ATCCAC: 1.16 fold enrichment (6-mer frequency, TF over GST control); TGAAAC: 1.15 fold enrichment (6-mer frequency, TF over GST control); CGCGTC: 1.34 fold enrichment (6-mer frequency, TF over GST control).
Take CGACAC: the binding signal is 1.19 fold enrichment (6-mer frequency, TF over GST control).
Same read-out and setting: the value for AACCAT was 1.08 fold enrichment (6-mer frequency, TF over GST control); that for GACATT was 1.17 fold enrichment (6-mer frequency, TF over GST control).
TTCTGT: the binding signal is 1.29 fold enrichment (6-mer frequency, TF over GST control).
Same read-out and setting: the value for CACTCG was 1.05 fold enrichment (6-mer frequency, TF over GST control); that for CTAAAA was 1.11 fold enrichment (6-mer frequency, TF over GST control).
Turning to TAGTGT, the binding signal was 1.14 fold enrichment (6-mer frequency, TF over GST control).
The same measure, in the same setting: the value for TCCAAA was 1.15 fold enrichment (6-mer frequency, TF over GST control).
On the same count and under the same terms, the value for TTGTAG was 1.1 fold enrichment (6-mer frequency, TF over GST control); that for TTTCAA was 1.26 fold enrichment (6-mer frequency, TF over GST control); that for GTAATT was 1.28 fold enrichment (6-mer frequency, TF over GST control).
Same read-out and setting: next, ACTGCA: 1.01 fold enrichment (6-mer frequency, TF over GST control).
In the case of CGGCAT, the binding signal was 1.07 fold enrichment (6-mer frequency, TF over GST control).
Same read-out and setting: the value for ACTCCA was 1.14 fold enrichment (6-mer frequency, TF over GST control); that for AATTCA was 1.3 fold enrichment (6-mer frequency, TF over GST control).
For CTACCC, the binding signal is 1.29 fold enrichment (6-mer frequency, TF over GST control).
The same measure, in the same setting: the value for TCTGTT was 1.4 fold enrichment (6-mer frequency, TF over GST control).
Consider GATGGT, for which the binding signal was 1.08 fold enrichment (6-mer frequency, TF over GST control).
As for TGGTTC, the binding signal was 1.41 fold enrichment (6-mer frequency, TF over GST control).
The same measure, in the same setting: next, TACCGA: 1.08 fold enrichment (6-mer frequency, TF over GST control); CCCTTT: 1.52 fold enrichment (6-mer frequency, TF over GST control); TAGGCT: 1.09 fold enrichment (6-mer frequency, TF over GST control).
The same measure, in the same setting: the value for TCTAAC was 1.15 fold enrichment (6-mer frequency, TF over GST control); that for CGGAAG was 3.37 fold enrichment (6-mer frequency, TF over GST control).
On the same count and under the same terms, the value for TGACAT was 1.22 fold enrichment (6-mer frequency, TF over GST control); that for ACGATA was 1.09 fold enrichment (6-mer frequency, TF over GST control).
For the sequence CTATTA, the binding signal was 1.1 fold enrichment (6-mer frequency, TF over GST control).
For ACTGTT, the binding signal is 1.22 fold enrichment (6-mer frequency, TF over GST control).
Take ATAGCT: the binding signal was 1.07 fold enrichment (6-mer frequency, TF over GST control).
The same measure, in the same setting: the value for CAGGAA was 2.12 fold enrichment (6-mer frequency, TF over GST control).
As to GATGAA, the binding signal is 1.17 fold enrichment (6-mer frequency, TF over GST control).
On the same count and under the same terms, the value for TAACCA was 1.09 fold enrichment (6-mer frequency, TF over GST control).
